In PubChem BioAssay AID1159580 (chemical genetic matrix, 2015):
“And” between values parts separate entries of the source, which are not always exact repeats. Equal values may be shown once. About 2,000 (36%) of roughly 5,500 compounds were called active. Another 18% or so got no clear call; they are omitted. Rule as the data show it: active = normalized growth mostly below about 0.91 (no sharp cut-off); inconclusive = no clear call, values can overlap the other calls; inactive = mostly above about 0.92. Some of the results follow.

Assay: chemical genetic growth profiling, strain panel (AID 1159580);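 also: tested at 20 µM; growth read once vehicle control cultures reached saturation at 30 °C; 1 = growth at the plate median or of vehicle wells; lower values mean less growth of the strain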
Details: S. cerevisiae deletion strains, growth OD

Measured: normalized growth

NC(=O)N1c2ccccc2CC(=O)c2ccccc21
inactive: locus YAL013W, strain DEP1, active compounds read low 0.996 | locus YAL021C, strain ccr4, active compounds read low 0.991 | locus YAL026C, strain drs2, active compounds read low 0.998 | locus YAL030W, strain snc1, active compounds read low 0.993 | locus YBL061C, strain skt5, active compounds read low 0.994 | locus YBR009C, strain hhf1, active compounds read low 0.942 | locus YBR021W, strain FUR4, active compounds read low 0.969 | locus YBR023C, strain chs3, active compounds read low 1 | locus YBR171W, strain sec66, active compounds read low 0.989 | locus YBR229C, strain ROT2, active compounds read low 0.993 | locus YBR231C, strain swc5, active compounds read low 0.974 | locus YBR279W, strain paf1, active compounds read low 0.99 | locus YCL011C, strain gbp2, active compounds read low 0.991 | locus YCL016C, strain dcc1, active compounds read low 1.01 | locus YCL029C, strain bik1, active compounds read low 0.978 | locus YCL069W, strain vba3, active compounds read low 0.956 | locus YCR088W, strain abp1, active compounds read low 0.976 | locus YDL005C, strain med2, active compounds read low 0.971 | locus YDL035C, strain GPR1, active compounds read low 0.996 | locus YDL040C, strain nat1, active compounds read low 0.992 | locus YDL074C, strain BRE1, active compounds read low 1.03 | locus YDL101C, strain DUN1, active compounds read low 0.992 | locus YDL134C, strain PPH21, active compounds read low 0.989 | locus YDL185W, strain tfp1, active compounds read low 0.976 | locus YDL192W, strain arf1, active compounds read low 0.975 | locus YDR001C, strain nth1, active compounds read low 0.979 | locus YDR069C, strain doa4, active compounds read low 0.963 | locus YDR101C, strain arx1, active compounds read low 0.994 | locus YDR137W, strain rgp1, active compounds read low 0.991 | locus YDR150W, strain NUM1, active compounds read low 1 | locus YDR159W, strain sac3, active compounds read low 0.931 | locus YDR162C, strain NBP2, active compounds read low 1.02 | locus YDR195W, strain ref2 0.927 | locus YDR297W, strain sur2, active compounds read low 0.988 | locus YDR318W, strain mcm21, active compounds read low 0.962 | locus YDR334W, strain swr1, active compounds read low 0.95 | locus YDR335W, strain msn5, active compounds read low 0.973 | locus YDR388W, active compounds read low 0.991 | locus YDR392W, strain spt3, active compounds read low 0.956 | locus YDR502C, strain sam2, active compounds read low 0.994 | locus YEL003W, strain gim4, active compounds read low 0.987 | locus YEL037C, strain rad23, active compounds read low 0.984 | locus YEL061C, strain CIN8 (second series), active compounds read low 0.98 | locus YEL061C, strain CIN8, active compounds read low 0.998 | locus YER015W, strain faa2, active compounds read low 0.993 | locus YER016W, strain bim1, active compounds read low 1.01 | locus YER110C, active compounds read low 0.975 | locus YER111C, strain swi4, active compounds read low 0.993 | locus YER155C, strain BEM2 (second series), active compounds read low 0.97 | locus YER155C, strain BEM2, active compounds read low 0.982 | locus YER167W, strain BCK2, active compounds read low 0.967 | locus YFR010W, strain ubp6, active compounds read low 0.947 | locus YGL078C, strain dbp3, active compounds read low 0.99 | locus YGL086W, strain mad1, active compounds read low 0.974 | locus YGL167C, strain pmr1, active compounds read low 0.968 | locus YGL173C, strain kem1, active compounds read low 0.948 | locus YGL227W, strain vid30, active compounds read low 1.01 | locus YGL240W, strain doc1, active compounds read low 0.948 | locus YGL248W, strain PDE1, active compounds read low 0.987 | locus YGL253W, strain hxk2, active compounds read low 0.966 | locus YGR078C, strain PAC10, active compounds read low 1.01 | locus YGR135W, strain pre9, active compounds read low 1 | locus YGR229C, strain SMI1, active compounds read low 1 | locus YGR252W, strain gcn5, active compounds read low 0.922 | locus YHR013C, strain ard1, active compounds read low 0.995 | locus YHR027C, strain rpn1, active compounds read low 0.972 | locus YHR030C, strain SLT2, active compounds read low 0.983 and 0.997 | locus YHR079C, strain IRE1 (second series), active compounds read low 0.968 | locus YHR079C, strain IRE1, active compounds read low 0.997 | locus YHR094C, strain hxt1, active compounds read low 0.978 | locus YHR129C, strain ARP1, active compounds read low 0.99 | locus YHR142W, strain chs7, active compounds read low 0.977 | locus YHR200W, strain rpn10, active compounds read low 0.97 | locus YIL066C, strain RNR3, active compounds read low 0.991 | locus YIL073C, strain SPO22, active compounds read low 0.955 | locus YIL125W, strain kgd1, active compounds read low 0.998 | locus YIR030C, strain dcg1, active compounds read low 0.981 | locus YJL092W, strain hpr5, active compounds read low 0.995 | locus YJL095W, strain BCK1 (second series), active compounds read low 0.997 | locus YJL095W, strain BCK1, active compounds read low 1.02 and 0.994 | locus YJL115W, strain asf1, active compounds read low 0.992 | locus YJL129C, strain trk1, active compounds read low 0.995 | locus YJL134W, strain LCB3, active compounds read low 0.99 | locus YJL154C, strain vps35, active compounds read low 0.992 | locus YJL164C, strain tpk1, active compounds read low 0.972 | locus YJL166W, strain qcr8, active compounds read low 0.941 | locus YJL168C, strain set2, active compounds read low 0.985 | locus YJL187C, strain SWE1 (second series), active compounds read low 1 | locus YJR043C, strain POL32, active compounds read low 0.979 | locus YJR066W, strain TOR1, active compounds read low 0.946 | locus YJR075W, strain HOC1, active compounds read low 1.05
